Screening data from PubChem BioAssay.
Compounds with a hit are over-represented: about 2.7% of the library has one in this group of screens.
BRCA1 expr up: qHTS Assay to Identify Small Molecule Activators of BRCA1 Expression; MCF7-BRCA1-FFLuc reporter, luminescence, 48 h; response scale: scaled: vehicle 0%, 10 µM genistein 100%; Potency, µM (doses to about 46.1 µM), for inactives: top-dose activation, actives largely listed as activators; 1.1% of 380,000 active; AID 624202, 2012; further: nearly all actives have a fitted effect of over 80% in size
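Luminescence from a BRCA1-driven firefly luciferase in MCF7 cells was the read-out, taken 15 min after substrate addition following 48 h compound exposure at 37 °C. Data were normalized to a 10 microM genistein control and DMSO vehicle.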
GLP1R ag: qHTS of GLP-1 Receptor Agonists. Glucagon-like peptide 1 receptor (Homo sapiens), P43220. HEK293 GLP-1R CRE-luciferase, luminescence, 4-6 h; cells express a hypersensitive GLP-1R form. Potency, µM (doses to about 45.6 µM), inactives show top-dose activation, actives largely listed as activators. 0.007% of 380,000 active. AID 624172, 2012; further: % of control where 0% means no effect
Target sequence (P43220 whole entry, looked up): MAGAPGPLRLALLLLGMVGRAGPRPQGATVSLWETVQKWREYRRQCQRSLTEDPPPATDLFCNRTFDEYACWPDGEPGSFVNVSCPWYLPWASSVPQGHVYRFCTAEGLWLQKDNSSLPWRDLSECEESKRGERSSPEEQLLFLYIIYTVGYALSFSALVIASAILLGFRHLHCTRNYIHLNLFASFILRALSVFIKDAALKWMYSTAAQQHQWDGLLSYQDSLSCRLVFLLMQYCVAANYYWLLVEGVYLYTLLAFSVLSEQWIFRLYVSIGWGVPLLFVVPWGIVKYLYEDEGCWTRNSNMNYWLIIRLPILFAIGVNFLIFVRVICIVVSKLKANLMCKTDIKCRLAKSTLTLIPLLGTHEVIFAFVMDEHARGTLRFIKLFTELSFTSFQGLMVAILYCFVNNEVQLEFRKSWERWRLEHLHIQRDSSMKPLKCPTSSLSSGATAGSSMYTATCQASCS
HEK293 tox: qHTS of GLP-1 Receptor Inverse Agonists: Cytotox Screen | 0.13% of 410,000 active | HEK293 cAMP-luciferase reporter cells, luminescence, 24 h | Potency, µM (top dose mostly 38.3 µM), for inactives: top-dose activity change, negative = inhibition, hits mostly inhibitors;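 further: loss of luciferase light is scored as toxicity; on the % scale 0 is the no-effect control and ±100 the full control effect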
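Quantitative HTS format, 1536 wells, 200 cells/uL seeded. Compounds: 23 nL, 24 h, 37 °C. Detection: luciferase reagent, luminescence at 12 min RT; decreased signal taken as cytotoxic.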
GLP1R inv ag: qHTS of GLP-1 Receptor Inverse Agonists (Inhibition Mode) | Glucagon-like peptide 1 receptor (Homo sapiens), P43220 | HEK293 GLP-1R CRE-luciferase, luminescence, 24 h; GLP-1R form is constitutively active | Potency, µM (highest dose often 38.3 µM), for the others: at the highest dose activity change, negative = inhibition, usual class: inhibitors | 1.6% of 410,000 active | AID 624417, 2012; further: on the % scale 0 is the no-effect control and ±100 the full control effect; nearly all actives have a fitted effect of over 55% in size
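GLP-1R inverse agonism mode: basal reporter luminescence in engineered HEK293 cells measured after one day of compound exposure at 37 deg C, with a 12 min room-temperature detection step.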
a7 integrin act: qHTS for Activators of Integrin-Mediated Alleviation for Muscular Dystrophy; alpha7betagal myoblasts, beta-gal FDG fluorescence, 48 h; Potency, µM (top dose mostly 38.3 µM), inactives show at the highest dose activation, hits mostly activators; 0.064% of 350,000 active; AID 624291, 2012;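 further: 100% = response of the positive control SU9516; nearly all actives have a fitted effect of over 60% in size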
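Alpha7betagal+/- myoblasts (passage 13) were plated 16-24 hr, then exposed to compounds (1:260 dilution of DMSO stock) for 48 hours at 37C. After MPER lysis, β-galactosidase reporter activity was read as FDG fluorescence (ex 480/em 540) after 30 minutes.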
* marks the source's active call; other numbers are inactive results; ? = inconclusive; . = no result given; [ ] = another dose, or the depositor's remark. The call rests on the fitted dose curve; in most records, active means well fitted curve in the direction sought with a large enough effect; inconclusive means small, poorly fitted or top-dose-only effect, or another doubt; inactive means no such curve, though single readings can be large; an effect the other way counts as inactive or inconclusive. Potency means the concentration at half of the fitted maximal effect.

SMILES	BRCA1 expr up	GLP1R ag	HEK293 tox	GLP1R inv ag	a7 integrin act
CCOC(=O)c1cccc(NC(=S)NCc2ccc(C)cc2)c1	28%	7%	-32%	7.9µM*	-15%
CCc1c(C#N)c(SCc2c(C)noc2C)nc2c1C(=O)CC(C)(C)C2	-41%	3%	7%	8.9µM*	14%
CCSc1ccc(/C(N)=N/OC(=O)c2cccs2)cn1	10µM*	9%	-6%	0%	0%
Fc1ccc2cnc(-c3ccccc3)c(-c3cc(C(F)(F)F)cc(C(F)(F)F)c3)c2c1	-37%	-4%	-13%	4.5µM*	0%
O=C(Nc1ccccc1F)c1ccn[nH]1	13%	0%	3%	39%	-16%
CCOC(=O)C1CCN(C(=O)c2cc3cc(C)ccc3[nH]2)CC1	2.8µM*	19%	2%	9%	0%
COc1ccc(NC(=O)CNC(=O)c2ccco2)cc1	?	-1%	9%	10%	1%
COc1ccc(/C=C/C(=O)Nc2nc(-c3cccs3)ns2)cc1OC	.	.	-1%	?	.
COc1ccc(CNc2nc(-c3ccc(OC)cc3)cc(C(F)(F)F)n2)cc1	-27%	-1%	31%	6.3µM*	.
COc1c2occc2c(OC(C)=O)c2c(=O)cc(C)oc12	-67%	10%	-15%	10µM*	6%
COc1ccc(CCn2c(=S)[nH]c(=O)c3nccnc32)cc1OC	3%	.	.	.	.
CC(=O)c1cccc(NC(=S)NCc2ccccc2)c1	27%	7%	7%	4%	0%
NC(=O)CSc1nnc(-c2ccccn2)n1Cc1ccco1	-7%	0%	5%	2%	1%
Cc1cccc(C)c1NC(=O)CCS(=O)(=O)c1ccc2c(c1)CC(C)N2C(=O)C1CC1 (stereo not given)	.	.	1%	11%	.
CCc1ccccc1NC(=O)c1ccc(CN2CCC(Cc3ccccc3)CC2)cc1	-58%	-2%	?	8.9µM*	-27%
COCCCNC(=O)C1CCN(C(=O)c2oc3cc4sc(N(C)C)nc4cc3c2C)CC1	11µM*	7%	-20%	4%	-5%
COC(=O)c1cccc(Nc2ncnc3ccc(C)cc23)c1	-36%	4%	-6%	68%	-3%
CSc1ccccc1NC(=O)CSCc1ccc(C)cc1	-46%	10%	-28%	5µM*	21%
OC(c1ccc(F)cc1)c1nc(-c2cc3ccccc3o2)cs1 (stereo not given)	1.8µM*	23%	-17%	?	.
FC(F)(F)c1ccncc1-c1nnnn1-c1ccc(Cl)cc1	-4%	-1%	7%	-14%	-16%
O=C(Nc1cccc2c1CCCC2)c1ccc(Cl)c([N+](=O)[O-])c1	-54%	4%	6%	6%	2%
CC1(C)N=C(N)N=C(N)N1c1ccc(Cl)cc1	.	-1%	.	.	.
CCCCCCCCCCCCCCCCOCCOCCOCCOCCOCCOCCOCCOCCOCCOCCOCCOCCOCCOCCOCCOCCOCCOCCOCCOCCO	.	8%	.	.	.
Cc1cc(C)c(CSc2ncc(-c3ccc([N+](=O)[O-])cc3)[nH]2)c(C)c1	-72%	-36%	-13%	8.9µM*	-8%
CC(C)OC(=O)c1ccc(NC(=O)C2C3CC4OC(=O)C2C4C3)cc1 (stereo not given)	7.1µM*	-4%	8%	-8%	-6%
SMILES	BRCA1 expr up	GLP1R ag	HEK293 tox	GLP1R inv ag	a7 integrin act
COc1ccccc1CNC(=O)C1CCN(S(=O)(=O)c2ccc3c(c2)CCCN3C(C)=O)CC1	.	.	-3%	3%	.
Cc1cc(S(=O)(=O)NCc2ccc(N3CCN(C)CC3)cc2)c(C)s1	0%	0%	16%	2.2µM*	-1%
Cc1nn2c3c(cnc2c1-c1ccc(F)cc1)C(=O)CC(c1ccccc1)C3 (stereo not given)	11%	0%	2%	-1%	.
COc1ccc(NC(=O)c2cc3ccccc3o/c2=N\NS(=O)(=O)c2ccc(C)cc2)cc1	5µM*	-3%	4%	15%	28%
CCOC(=O)Cc1csc(NC(=O)CSc2nnnn2-c2ccc(C)c(C)c2)n1	-13%	-1%	-17%	?	22%
COc1ccc(C)cc1NC(=O)C1COc2ccccc2C1 (stereo not given)	.	.	-1%	?	.
CCOc1ccccc1CN1CCN(CC2CC2)CC1CCO (stereo not given)	4%	5%	-3%	8%	-20%
O=C(COc1cccnc1[N+](=O)[O-])Nc1cccc(Br)c1	11µM*	18%	-13%	2%	-15%
O=C(Cc1nc2ccccc2[nH]c1=O)c1ccccc1	5.6µM*	2%	11%	15%	3%
CCOC(=O)Cc1csc(NC(=O)CSc2nnnn2-c2ccc(C)cc2C)n1	-6%	-2%	-19%	6.3µM*	-32%
COc1cccc(C(C)NC(=O)Nc2ccccc2Cl)c1 (stereo not given)	-16%	-1%	23%	13µM*	18%
COc1ccc2cc(C(=O)NCc3ccccc3)[nH]c2c1	65%	13%	-12%	-7%	?
COc1ccc(-c2ccc(C(=O)Nc3cccc(F)c3)c3occc23)c(C)c1	?	-4%	5%	?	.
COc1ccc(N(Cc2ccccc2)S(=O)(=O)c2cccc(C(=O)NC3=NCCS3)c2)cc1	-45%	-3%	-28%	10µM*	-6%
CCOC(=O)CSc1nnc(-c2ccccc2)c(-c2ccccc2)n1	-9%	28%	-9%	?	9%
COc1cc2c(cc1OC)C(COc1ccccc1OC)N(C(=O)c1ccc(S(=O)(=O)N3CCCC3)cc1)CC2 (stereo not given)	-21%	5%	13%	17%	.
COc1ccc(CCNC(=O)C(=O)Nc2ccc(C)cc2)cc1OC	-59%	4%	11%	10%	.
COc1cc(/C=C2\SC(=Nc3ccccc3)N(CCc3c[nH]c4ccccc34)C2=O)ccc1OC(C)C(=O)O (stereo not given)	-18%	-9%	-6%[1.53 µM]	11%	25%
O=C(Nc1ccc(F)cc1F)c1sccc1SCc1cccc(C(F)(F)F)c1	-31%	-5%	-3%	10µM*	-26%
Cc1ccccc1C(=O)Nc1cc2c(cc1N1CCCCC1)n(C)c(=O)n2C	.	.	2%	29%	.
COc1ccc(-c2[nH]c(-c3ccc(OC)c(OC)c3)nc2SCC(=O)Nc2ccccc2)cc1	.	.	-15%	-28%	.
NC(=O)C1CCN(Cc2ccc(OCc3ccccc3)cc2)CC1	11µM*	1%	7%	?	-8%
Cc1cc(C)cc(NC(=O)C2CCN(S(=O)(=O)c3cn(C)cn3)CC2)c1	.	.	4%	9%	.
Cc1c(C(=O)O)cccc1-c1ccc(C=O)o1	7.9µM*	-7%	-6%	1%	11%
